Assay [1] can be described thus: APR_HepG2_CellCycleArrest_1hr: Apredica 1-hour HepG2 Assay for Cell Cycle Arrest (AID 2282666). The note with it: high-content imaging, actives raise or lower the signal. In a few lines:
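Cell cycle arrest scored from nuclear DNA content (Hoechst 33342) using high-content imaging of fixed HepG2 cells after 1 h treatment across 0.39–200 uM, in duplicate. Gain or loss fitted relative to 0.5% DMSO.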

A short description of assay [2]: APR_HepG2_CellLoss_1hr: Apredica 1-hour HepG2 Assay for Cell Loss (AID 2282668).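 Note: curves fitted both ways against DMSO so gain or loss of cells counts.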 The following applies: high-content imaging. In a few lines:
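Cell number comes from high-content imaging of Hoechst-labelled nuclei in fixed HepG2 cells. Cells were exposed for 1 h to ten concentrations from 0.39 to 200 uM in 0.5% DMSO. Gain or loss was fitted against DMSO controls.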

A short description of assay [3]: APR_HepG2_MicrotubuleCSK_1hr: Apredica 1-hour HepG2 Assay for Microtubule CSK Stabilty (AID 2282669). The note with it: HepG2 microtubule cytoskeleton imaging, actives raise or lower the signal. In short, it runs like this: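 Alpha-tubulin immunofluorescence, imaged by automated high-content microscopy with Hoechst nuclear segmentation, measured cytoskeletal change after 1 h dosing of HepG2 at 0.39–200 uM in 0.5% DMSO. Activity fitted in both directions relative to DMSO.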

The nature of assay [4]: APR_HepG2_NuclearSize_1hr: Apredica 1-hour HepG2 Assay for Nuclear Size (AID 2282670). The note with it: high-content imaging, actives raise or lower the signal. In short, it runs like this:
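Nuclear size measured by high-content imaging of Hoechst 33342 nuclear stain after formaldehyde fixation; human HepG2 line exposed 1 hr to compounds at 0.39–200 uM in 0.5% DMSO, with bidirectional curve fitting relative to DMSO.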

The nature of assay [5]: APR_HepG2_MitoticArrest_1hr: Apredica 1-hour HepG2 Assay for Mitotic Arrest (AID 2282672). The following applies: high-content imaging, actives raise or lower the signal. In a few lines: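 Ten-point concentration series (0.39 to 200 uM, duplicates, 0.5% v/v DMSO) applied to human HepG2 liver cells for 1 hr. High-content imaging of phospho-histone H3 and Hoechst-stained nuclei after fixation and permeabilization; DMSO-normalised bidirectional fit.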

Assay [6] can be described thus: APR_HepG2_P-H2AX_1hr: Apredica 1-hour HepG2 Assay for H2AX Phosphorylation (AID 2282673). The following applies: high-content imaging, actives raise or lower the signal. In a few lines:
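Phospho-H2A.x immunofluorescence (1:200, FITC secondary) plus Hoechst nuclear stain, quantified by high-content imaging in HepG2 after 1 hr compound exposure. Ten concentrations, 0.39 to 200 uM, in duplicate with 0.5% DMSO; fit both directions against DMSO.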

The nature of assay [7]: APR_HepG2_MitoMembPot_1hr: Apredica 1-hour HepG2 Assay for Mitochondrial Membrane Potential (AID 2282675). The note with it: imaging, actives raise or lower the signal. In short, it runs like this:
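Mitochondrial membrane potential read as MitoTracker Red CMXRos intensity by automated imaging of fixed HepG2 cells. Dye at 250 nM for 30 min pre-fixation; compounds 0.39 to 200 uM for 1 hour, duplicate wells, 0.5% DMSO.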

A short description of assay [8]: APR_HepG2_CellCycleArrest_24hr: Apredica 24-hour HepG2 Assay for Cell Cycle Arrest (AID 2282905).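 Note: cell cycle arrest scored as ratio of 2N to 4N nuclear DNA content.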 The following applies: imaging, actives raise or lower the signal. In a few lines:
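Compounds (0.39 to 200 uM, final DMSO 0.5% v/v) are applied to HepG2 cells for 24 hours; cells are then fixed, permeabilized and nuclei labeled with Hoechst 33342. Automated imaging measures DNA content, and activity is fitted in both directions against DMSO.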

Assay [9] in a line: ACEA_ER_80hr: ACEA Biosciences xCELLigence Real-Time Cell Analysis on Estrogen Receptor Agonism for Proliferation (AID 2282667; active = hit-call score of the fitted dose curve at least 0.9, where 1 is the maximum). The note with it: T47D proliferation, impedance (xCELLigence), 80 h. In short, it runs like this: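 Impedance readout (RT-CES) of T47D proliferation at 80 h post-dose; gain of signal vs DMSO baseline. Compounds: 8 conc, 1:4 serial, top 100 uM final, ≤0.5% DMSO; biological duplicate.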

The nature of assay [10]: APR_HepG2_MitoMass_1hr: Apredica 1-hour HepG2 Assay for Mitochondrial Mass (AID 2282674). The note with it: high-content imaging, actives raise or lower the signal. In short, it runs like this:
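Mitochondrial mass is taken from MitoTracker Red CMXRos (250 nM, 30 min, pre-fixation) fluorescence imaged at 20x in HepG2 cells. Exposure lasted 1 hr across ten concentrations, 0.39 to 200 uM, 0.5% DMSO; DMSO baseline, bidirectional fitting.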

Structures are written as SMILES. Inconclusive results are not listed. Active and inactive are the calls of the source. Rule for the calls, unless noted: active = hit-call score of the fitted dose curve at least 0.9, where 1 is the maximum; inactive = score below 0.9.

Consider `CCC(C)OC(=O)N1CCCCC1CCO` (centres undefined), for which the call in assay [1], in [2], in [3], in assay [4], in assay [5] and in [6] was inactive. For the same compound, the compound was called inactive in assay [7] and in assay [8].
Turning to `CCOC(=O)NCCOc1ccc(Oc2ccccc2)cc1`, the call in assay [1], in [9], in [2], in assay [3], in [4] and in assay [5] was inactive. The call in assay [6], in [7] and in assay [8] was inactive.
On to `N#CSCSc1nc2ccccc2s1`, for which the compound was classed as inactive in [1], in assay [2], in [3], in [4] and in [5]. Also, the values for the AC50 in assay [6], in assay [10] and in [8] were 27.5 µM (active), 28.1 µM (active) and 29.6 µM (active), respectively.
With `COC(=O)c1ccccc1C(=O)O`, the result in [1], in [9], in [2], in assay [3], in assay [4] and in assay [5] was inactive. For the same compound, the result in assay [6] and in assay [8] was inactive.
Take `CCN(CC)C(=O)c1cccc(C)c1`: the outcome in [1], in [9], in assay [2], in [3], in assay [4] and in [5] was inactive. For the same compound, the compound was called inactive in [6] and in [8].
On to `COC(=O)c1ccccc1S(=O)(=O)NC(=O)Nc1nc(OC(F)F)cc(OC(F)F)n1`, for which the outcome in assay [1], in assay [2], in assay [3], in assay [4], in assay [5] and in [6] was inactive. The compound was classed as inactive in assay [10] and in assay [8].
In the case of `COc1c(Cl)ccc(Cl)c1C(=O)O`, the compound was classed as inactive in assay [1], in assay [9], in [2], in [3], in assay [4] and in assay [5]. For the same compound, the compound was classed as inactive in [6] and in assay [8].
On to `OB(O)O`, for which the result in assay [1], in assay [9], in [2], in assay [3], in assay [4] and in assay [5] was inactive. The result in assay [6] and in [8] was inactive.
Take `CCSC(=O)N(CC(C)C)CC(C)C`: the compound was called inactive in assay [1], in [9], in [2], in assay [3], in assay [4] and in [5]. Further, the result in assay [6] and in [8] was inactive.
As for `COC(=O)CSc1cc(N=c2sc(=O)n3n2CCCC3)c(F)cc1Cl`, the compound was called inactive in assay [1], in assay [2], in assay [3], in assay [4], in assay [5] and in assay [6]. The call in assay [10] and in assay [8] was inactive.
With `O=C(Nc1ccc([N+](=O)[O-])cc1Cl)c1cc(Cl)ccc1O`, the outcome in [1], in assay [9], in assay [2], in [3], in assay [4] and in assay [5] was inactive. Besides, the result in assay [6] was inactive. The AC50 in assay [8] is 0.0918 µM (active).
For the compound `c1ccc2[nH]c(-c3cscn3)nc2c1`, the result in [1], in [2], in assay [3], in assay [4], in [5] and in [6] was inactive. Also, the call in [7] and in assay [8] was inactive.
`COCCO`: the result in assay [1], in assay [9], in assay [2], in assay [3], in assay [4] and in [5] was inactive. Further, the result in assay [6] and in assay [8] was inactive.
On to `CCCCOC(=O)C(C)Oc1ccc(Oc2ccc(C(F)(F)F)cn2)cc1` (centres undefined), for which the call in assay [1], in assay [2], in assay [3], in [4], in assay [5] and in assay [6] was inactive. The call in assay [8] was inactive. Also, in [9], the AC50 is 0.0178 µM (active).
Consider `CCCCC(CC)CN1C(=O)C2C3C=CC(C3)C2C1=O` (centres undefined), for which the compound was called inactive in [1], in assay [9], in assay [2], in [3], in [4] and in assay [5]. Moreover, the result in assay [6], in assay [10], in assay [7] and in assay [8] was inactive.
Consider `CCCCOC(=O)[C@@H](C)Oc1ccc(Oc2ccc(C(F)(F)F)cn2)cc1`, for which the outcome in assay [1], in assay [2], in assay [3], in assay [4], in [5] and in [6] was inactive. Further, the compound was called inactive in [7] and in [8]. Moreover, the AC50 in assay [9] is 13.7 µM (active).
As for `CCN(Cc1c(F)cccc1Cl)c1c([N+](=O)[O-])cc(C(F)(F)F)cc1[N+](=O)[O-]`, the result in [1], in assay [2], in assay [3], in [4], in [5] and in [6] was inactive. Besides, the compound was called inactive in [8]. Besides, the AC50 in assay [9] was 2.12 µM (active).
`CCCOC(=O)c1ccc(C(=O)OCCC)nc1`: the compound was classed as inactive in [1], in assay [9], in assay [2], in [3], in assay [4] and in [5]. In addition, the result in [6] and in [8] was inactive.
As for `C=CCOC(Cn1ccnc1)c1ccc(Cl)cc1Cl` (centres undefined), the compound was called inactive in [1], in [2], in assay [3], in assay [4], in assay [5] and in assay [6]. In addition, the compound was called inactive in assay [7] and in assay [8].
For `O=C(O)C1(C(=O)Nc2ccc(Cl)cc2Cl)CC1`, the compound was called inactive in [1], in assay [2], in assay [3], in assay [4], in assay [5] and in assay [6]. Also, the call in [10] and in [8] was inactive.
For `Cc1nn(C)c(Oc2ccccc2)c1C=NOCc1ccc(C(=O)OC(C)(C)C)cc1`, the outcome in assay [1], in assay [2], in [3], in assay [4], in [5] and in [6] was inactive. For the same compound, the AC50 is 0.00439 µM (active) in [9] and 29.9 µM (active) in [8].
As for `C#CCOC(=O)[C@@H](C)Oc1ccc(Oc2ncc(Cl)cc2F)cc1`, the outcome in assay [1], in assay [9], in [2], in assay [3], in assay [4] and in assay [5] was inactive. The call in [6], in [7] and in assay [8] was inactive.
Regarding `CC(C)(c1ccc(O)cc1)c1ccc(O)cc1`, the compound was called inactive in assay [1], in assay [2], in [3], in assay [4], in assay [5] and in [6]. Further, the result in assay [10] and in [8] was inactive.
Regarding `CCOC(=O)C(C)Oc1ccc(Oc2cnc3cc(Cl)ccc3n2)cc1` (centres undefined), the call in assay [1], in assay [9], in assay [2], in assay [3], in [4] and in assay [5] was inactive. Further, the call in [6] and in assay [8] was inactive.
`CCNc1nc(N)nc(Cl)n1`: the result in assay [1], in assay [2], in assay [3], in assay [4], in assay [5] and in assay [6] was inactive. The compound was called inactive in [8].
